# Measurements: publication PMC5540273 (PLoS ONE, 2017)
# Experiments:
# Conditions in all cases: concentration: 1 μM, replicates: in singlicate; n = 1
# ACVR1 = tested on: ACVR1
# ACVR2A = tested on: ACVR2A
# ACVR2B = tested on: ACVR2B
# ACVRL1 = tested on: ACVRL1
# ADCK3 = tested on: T1, ADCK3
# T1 construct: gene CABC1
# ADCK4 = tested on: ADCK4
# AKT1 = tested on: AKT1
# AKT2 = tested on: AKT2
# AKT3 = tested on: AKT3
# ALK = tested on: ALK
# AMPK-alpha1 = tested on: T2, AMPK-alpha1
# T2 construct: gene PRKAA1
# AMPK-alpha2 = tested on: T3, AMPK-alpha2
# T3 construct: gene PRKAA2
# ANKK1 = tested on: ANKK1
# ARK5 = tested on: T4, ARK5
# T4 construct: gene NUAK1
# ASK1 = tested on: T5, ASK1
# T5 construct: gene MAP3K5
# ASK2 = tested on: T6, ASK2
# T6 construct: gene MAP3K6
# AURKA = tested on: AURKA
# AURKB = tested on: AURKB
# AURKC = tested on: AURKC
# AXL = tested on: AXL
# 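Further: KINOMEscan kinase panel screen.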
SMILES,%Inh (ACVR1) [%],%Inh (ACVR2A) [%],%Inh (ACVR2B) [%],%Inh (ACVRL1) [%],%Inh (ADCK3) [%],%Inh (ADCK4) [%],%Inh (AKT1) [%],%Inh (AKT2) [%],%Inh (AKT3) [%],%Inh (ALK) [%],%Inh (AMPK-alpha1) [%],%Inh (AMPK-alpha2) [%],%Inh (ANKK1) [%],%Inh (ARK5) [%],%Inh (ASK1) [%],%Inh (ASK2) [%],%Inh (AURKA) [%],%Inh (AURKB) [%],%Inh (AURKC) [%],%Inh (AXL) [%]
Cc1c(Cn2c3ccccc3n3c(=O)cc(N4CCOCC4)nc23)cccc1C(F)(F)F [GSK2306394],10,6,0,9,0,0,0,19,0,2,0,0,0,8,0,8,0,9,14,5
COC(=O)C(Cc1ccccc1)NC(=O)NC1CCN(c2ccnc(Nc3ccc(F)cc3)n2)C1 (stereo not drawn) [GSK1379714],6,0,6,0,21,36,0,0,0,0,7,0,0,0,5,0,43,11,35,3
CCn1c(-c2c(N)noc2C)nc2cnccc21 [SB-737856],21,0,0,0,23,24,0,18,0,35,4,0,0,25,0,0,0,32,4,0
COc1ccc(Nc2nccc(-c3ccc(NC(=O)c4cc5cc(F)ccc5[nH]4)cc3)n2)cc1 [GSK1229496],0,0,0,0,5,29,0,0,0,17,0,0,0,0,2,0,0,5,0,0
CSc1ccc(-c2nc3n(c2-c2ccncc2)CCC3)cc1 [SKF-105561],5,0,2,21,0,0,6,0,6,8,0,0,0,0,12,17,10,0,0,0
O=C(Nc1n[nH]c2nc(-c3cccs3)c(Br)cc12)C1CC1 [SB-735297],27,0,0,0,0,0,0,0,0,0,0,8,9,0,2,13,0,31,6,28
CNc1cc(-c2ccc3c(N)n[nH]c3c2)nc(N)n1 [GSK2224810],29,43,56,0,13,13,0,0,0,5,0,0,10,0,0,0,4,0,10,0
Cc1nccc(-c2c(-c3ccc(F)cc3)ncn2CCCN2CCOCC2)n1.Cl [SB-282975],5,53,7,19,37,0,28,0,0,9,0,0,33,0,7,20,8,14,34,0
COc1cccc(NC(=O)Nc2ccc(C)c(-c3ccc(C(=O)Nc4ccncc4)cc3)c2)c1 [GSK1398474],0,0,12,0,30,12,0,16,0,23,0,13,10,20,2,0,14,0,40,25
CNCc1ccc2nc(NC(=O)c3ccc(C(C)(C)C)cc3)cn2c1,2,0,0,7,0,13,5,8,17,16,0,13,40,0,21,0,8,22,25,15
Cc1ccc(NC(=O)Nc2ccccc2F)cc1-c1ccc(C(=O)Nc2ccncc2)cc1 [GSK1398477],32,21,14,5,22,25,0,22,0,25,7,23,0,8,12,21,0,0,27,25
CS(=O)(=O)Cc1ccc(Nc2nccc(-c3c(-c4cccc(NC(=O)C5CCCCC5)c4)nn4ncccc34)n2)cc1 [GSK350559],18,0,0,0,24,0,23,4,0,29,2,2,0,0,0,34,9,15,49,18
CS(=O)(=O)CCNCc1nc(-c2ccc3ncnc(Nc4ccc5c(cnn5Cc5ccccc5)c4)c3c2)cs1.Cl.Cl [GW569716],1,0,0,0,10,54,0,2,0,31,0,0,0,0,0,0,32,29,0,0
COC(=O)c1cccc(NC(=O)NC2CCN(c3ccnc(Nc4ccc(OC)cc4)n3)C2)c1 (stereo not drawn) [GSK1379746],41,0,0,0,18,52,0,11,0,20,0,0,0,31,22,0,10,25,28,0
Cn1cncc1C(=O)NC1CCN(c2ccnc(Nc3ccc(F)cc3)n2)C1 (stereo not drawn) [GSK1379717],24,24,2,0,2,26,0,0,0,0,0,12,0,9,10,3,0,23,8,0
Cn1cnc2c(N)ncnc21 [SKF-97623],0,0,0,0,0,17,0,0,0,28,5,0,0,0,0,0,5,0,0,10
COc1nccc(-c2c(-c3ccc(F)cc3)ncn2CCCN2CCOCC2)n1 [SB-282852],0,0,0,0,0,18,0,3,3,25,77,0,0,0,0,0,23,42,0,0
Cc1ccc(NC(=O)Nc2ccc(Cl)c(C(F)(F)F)c2)cc1-c1ccc(C(=O)Nc2ccncc2)cc1 [GSK1398470],1,0,0,0,14,2,0,16,0,0,2,16,15,14,0,0,0,0,8,17
CCc1ccc(-c2ccc3c(c2)-c2n[nH]cc2S(=O)(=O)N3C)cc1,0,13,22,0,9,0,3,0,0,0,0,1,0,13,6,0,0,0,11,51
FC(F)(F)c1ccccc1-c1cc(-c2c[nH]nc2-c2ccccn2)ccn1 [GW679396],0,3,17,0,4,0,0,7,16,18,0,25,0,0,10,0,44,0,16,0
O=C(Nc1n[nH]c2nc(-c3ccco3)c(Br)cc12)C1CCN(Cc2ccccc2)C1.O=C(O)[C@H](O)[C@@H](O)C(=O)O (stereo not drawn) [SB-742034],0,21,0,28,7,0,0,3,3,5,9,0,11,0,13,17,34,17,7,13
